The target of test [1] is Cytochrome P450 1A2 (Homo sapiens) (UniProt P05177). Briefly: p450-cyp1a2 (AID 410; calls by dose curve; note: potency is the fitted concentration of half-maximal effect). Summed up:
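Luminescent demethylation readout: Luciferin-ME (100uM, equal to Km) turned over by 20nM CYP1A2 for 60 min at room temperature after NADPH regeneration addition, following 10 min compound preincubation. Normalization used 57 uM furafylline as full inhibition.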

The nature of test [2]: NFAT Signaling Pathway (AID 444; active = well fitted curve in either direction with a large enough effect, not every such curve was filed as active;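 note: carbachol stimulus at about its EC50 of 1 µM final; % is set by controls: 0 for no effect and ±100 for the full control effect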). The settings on record: Jurkat NFAT-bla M1, carbachol, beta-lactamase ratio, 5 h; at 38 µM (top of the series). The essentials:
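Read-out: CCF4 FRET ratio (460 nm/530 nm) after 1 h RT dye loading, used for %activity and AC50 from titration series. Cells: Jurkat NFAT-β-lactamase/M1 line, treated with compound plus 1 uM carbachol for 5 h, 37 °C.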

The target of test [3] is Glucocorticoid receptor (Homo sapiens) (UniProt P04150). Nature of the test: GR-GFP Redistribution (AID 450;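 active = compounds whose dose series gives a full or clear partial fitted curve of increased nuclear translocation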; note: potency is the fitted concentration of half-maximal effect). The settings on record: U2OS GR-GFP nuclear translocation, laser cytometry, 2 h.
Test [4] has the same target. Briefly: GR-EFC Redistribution (AID 451; calls by dose curve; note: potency is the fitted concentration of half-maximal effect). The note with it: CHO-K1 GR-EFC translocation, beta-gal luminescence, 2 h. Summed up:
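Translocation of GR-ED fusion to nuclear EA restores b-gal, read by luminescence after 1 h room-temperature detection. Engineered CHO-K1 biosensor cells, 1,000/well, exposed 2 h at 37 C to titrations up to 46 uM final.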

Test [5] deals with Mitogen-activated protein kinase 10 (Mus musculus) (UniProt Q61831). Nature of the test: JNK3 AlphaScreen Assay (AID 530; active = well fitted curve in either direction with a large enough effect, not every such curve was filed as active;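 note: kinase came from lysate of stimulated human HepG2 cells; potency is the fitted concentration of half-maximal effect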). Summed up:
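qHTS titrations with 15 min compound pre-incubation before adding ATP (10 uM final). Read-out: AlphaScreen of Ser73-phosphorylated biotin-GST-cJun using HepG2 lysate JNK3 activated by IL-1β and TNFα.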

Test [6] has as its target 3',5'-cyclic-AMP phosphodiesterase 4B (Homo sapiens) (UniProt Q07343). Briefly: qHTS Assay for Inhibitors of PDE-IV (AID 607; active = well fitted activation curve with a large enough effect in the main read-out, with a control signal flat, not every such curve was filed as active; note: % of control where 0% means no effect). Summed up: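 The readout is membrane depolarisation from a cAMP-sensing CNG channel, detected with a potential dye at ex 535/em 590. Cells were HEK293-derived (endogenous PDE-IV) at 1000 cells/well, titrated up to 22.9 uM final.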
The target of test [7] is Guanine nucleotide-binding protein G(i) subunit alpha-1 (Homo sapiens) (UniProt P63096). Nature of the test: qHTS Assay for Inhibitors of RGS12 GoLoco Motif Activity (Green Fluorophore) (AID 879).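 Note: 0% = labeled peptide with Gαi1 and full inhibition = labeled peptide alone without protein; negative values mean loss of peptide binding seen as reduced polarization.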 The essentials:
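A drop in FITC polarization marked displacement of the FITC-tagged RGS12 GoLoco peptide (10 nM) from Gαi1 (50 nM). Compounds were incubated 10 min at room temperature in Tris pH 7.5 buffer containing 150 mM NaCl, 0.1 mM GDP and 0.05% NP40; unlabeled peptide titration served as control.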
For orientation: qHTS replaces the single test concentration by a dilution series.

In test [8] the target is Cytochrome P450 2C9 (Homo sapiens) (UniProt P11712). Briefly: qHTS Assay for Inhibitors and Substrates of Cytochrome P450 2C9 (AID 883). Note: % is set by controls: 0 for no effect and ±100 for the full control effect; nearly all actives have a fitted effect of over 60% in size. The essentials:
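Turnover of Luciferin-H (100uM, KM) by 10nM human CYP2C9 was measured over 60 min at 37C with NADPH regeneration; inhibitors and some substrates reduce luminescence. Data normalized to sulphaphenazole 57uM.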

Test [9] deals with Cytochrome P450 2D6 (Homo sapiens) (UniProt P10635). Briefly: qHTS Assay for Inhibitors and Substrates of Cytochrome P450 2D6 (AID 891).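 Note: luciferin methyl ether substrate demethylated by CYP2D6 with NADPH regeneration; % is set by controls: 0 for no effect and ±100 for the full control effect; nearly all actives have a fitted effect of over 60% in size.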 Summed up: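 Luminescent read-out of luciferin formed by 5 nM human CYP2D6 demethylating 30 uM Luciferin-ME EGE (Km level) over 60 min at room temperature after NADPH regeneration addition. Data normalized to full inhibition by 1.43 uM quinidine.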

Test [10] is described as follows: qHTS Assay for Identification of Small Molecule Agonists for Thrombopoietin (TPO) Signaling Pathway (AID 917). Note: % is set by controls: 0 for no effect and ±100 for the full control effect. Summed up: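 Luciferase reporter (Glycoprotein IIb promoter) in IL-3-deprived Ba/F3 cells carrying human TPO receptor; compounds co-added with 26 pM TPO, incubated 24 h, 37 C. Steadylite luminescence measured after 10 min.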
Test [11] concerns the target Muscarinic acetylcholine receptor M1 (Rattus norvegicus) (UniProt P08482). Nature of the test: qHTS Assay for Antagonists of Acetylcholine Muscarinic M1 Receptor: Kinetic Measurement of Intracellular Calcium Response (AID 943).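 Note: Fluo-4 calcium signal as peak divided by basal fluorescence over 4 min; nearly all actives have a fitted effect of over 75% in size.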 The essentials: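 Antagonism measured as reduction of carbachol-evoked (EC80, 100 nM final) calcium flux in rat M1-CHO cells after 10 min compound exposure. Fluo-4 signal read kinetically; ratio of maximal to basal fluorescence.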

The target in test [12] is Pyruvate kinase PKM (Homo sapiens) (UniProt P14618). Briefly: qHTS Assay for Activators of Human Muscle Pyruvate Kinase (AID 954; active = well fitted curve in the direction sought with a large enough effect, not every such curve was filed as active;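 note: 0% = uninhibited enzyme and -100% = no enzyme or full thiadiazolimine inhibition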). Summed up:
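PKM2, human, >95% pure, 0.1 nM; PEP 0.5 mM (Km), ADP 0.1 mM; 50 mM imidazole pH 7.2, 50 mM KCl, 0.01% Tween 20, 0.05% BSA; 1 h RT; luciferase luminescence readout.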

For test [13] the target is unchanged. Nature of the test: qHTS Assay for Inhibitors of Human Muscle Pyruvate Kinase (AID 958). The settings on record: purified human PKM enzyme activity. Summed up:
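A coupled luminescent readout tracked ATP made from ADP by purified PKM2. Final conditions included 0.1 nM enzyme, PEP and ADP at 0.5 and 0.1 mM, pH 7.2 imidazole buffer with BSA, and a one-hour room-temperature reaction.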

The target in test [14] is Pyruvate kinase (Leishmania mexicana) (UniProt Q27686). Briefly: qHTS Validation Assay for Activators of Leishmania Mexicana Pyruvate Kinase (AID 959). The essentials: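 The enzyme is a highly purified E451W mutant of LmPYK used at 0.2 nM. It converts 0.5 mM PEP and 0.1 mM ADP over 1 h at room temperature; product ATP is quantified by luciferase luminescence relative to DMSO controls.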

In test [15] the target is Alpha-galactosidase A (Homo sapiens) (UniProt P06280). Briefly: Counterscreen for Glucocerebrosidase Inhibitors: qHTS Assay for Human alpha-Galactosidase at pH 4.5 (AID 992). Note: 0% is about no effect. The essentials: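 Fluorogenic 4-MU alpha-D-galactoside (80 uM) hydrolysis, 2 nM enzyme, pH 4.5 citrate buffer + 0.005% Tween-20; 20 min RT; NaOH/glycine pH 10 stop; Ex365/Em440. Compounds titrated 0.7 nM–77 uM; Hill-equation AC50.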
(In general: The purpose of a counterscreen is to sort out artefacts and off-target activity.)

Test [16] concerns the target alpha-glucosidase (Oryza sativa, rice) (UniProt Q653V4). Nature of the test: Counterscreen for Glucocerebrosidase Inhibitors: qHTS Assay for Rice alpha-Glucosidase at pH 5.0 (AID 997).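 Note: 0% = full activity with enzyme and -100% = basal without enzyme.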 Summed up:
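Endpoint fluorogenic assay at pH 5.0: compounds (0.7 nM to 77 uM) titrated against 4 nM rice enzyme and 400 uM 4-MU-alpha-glucoside for 20 min at room temperature; NaOH/glycine stop, read ex 365/em 440 nm, Hill-fitted AC50.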

Test [17] in a line: qHTS Assay for Lipid Storage Modulators (AID 1519; calls by dose curve; for activity change, negative = inhibition: % is set by controls: 0 for no effect and ±100 for the full control effect). The settings on record: Drosophila S3 cells, BODIPY lipid droplet/cell ratio, laser cytometry, cells loaded with oleic acid. The essentials: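 Cells seeded at 5,000 per well were treated with compounds over a concentration series and loaded with oleic acid (400 uM, as added). Lipid droplet fluorescence (488 nm excitation, 500-530 nm channel) was read by laser-scanning cytometry and normalized to 20 uM Triacsin C.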

The target in test [18] is DNA repair nuclease/redox regulator APEX1 (Homo sapiens) (UniProt P27695). Nature of the test: qHTS Validation Assay for Inhibitors of the Human Apurinic/apyrimidinic Endonuclease 1 (APE1) (AID 1705;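 note: TAMRA fluorescence gain over two minutes as APE1 cuts a quenched THF abasic duplex; % is set by controls: 0 for no effect and ±100 for the full control effect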). The essentials: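 Activity read as rising fluorescence (598 nm emission, 525 nm excitation) from incision of a TAMRA/BHQ-2 duplex carrying a THF abasic site (50 nM). Compound and enzyme sat 15 min at RT before substrate start; signal change between first and third 60-s reads.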

The nature of test [19]: Counterscreen for APE1 Inhibitors: Fluorescent Dye Displacement Validation Assay (AID 1707).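 Note: plate controls were ThO with dsDNA and no compound for no effect and ThO without dsDNA for full effect.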 Summed up:
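Endpoint fluorescence read at 480 nm excitation / 540 nm emission; DNA-binding compounds lower signal by displacing 250 nM Thiazole Orange from 50 nM dsDNA containing a tetrahydrofuran abasic site, Tris-HCl pH7.5 buffer with NaCl and MgCl2.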

Molecules are shown by their SMILES. Several values for one entry are separate records, joined by “and”; a condition that tells them apart may be missing. Equal values may be shown once. Results filed as inconclusive are left out. Activity calls are given as the source filed them. Unless noted, calls come from the whole dose curve; as a rule, active = well fitted curve in the direction sought with a large enough effect; inconclusive = small, poorly fitted or top-dose-only effect, or another doubt; inactive = no such curve, though single readings can be large; an effect the other way counts as inactive or inconclusive. Where only a bound is given, the exact number is not on record here.

Chain of Glucocorticoid receptor (Homo sapiens) (P04150 whole entry, looked up): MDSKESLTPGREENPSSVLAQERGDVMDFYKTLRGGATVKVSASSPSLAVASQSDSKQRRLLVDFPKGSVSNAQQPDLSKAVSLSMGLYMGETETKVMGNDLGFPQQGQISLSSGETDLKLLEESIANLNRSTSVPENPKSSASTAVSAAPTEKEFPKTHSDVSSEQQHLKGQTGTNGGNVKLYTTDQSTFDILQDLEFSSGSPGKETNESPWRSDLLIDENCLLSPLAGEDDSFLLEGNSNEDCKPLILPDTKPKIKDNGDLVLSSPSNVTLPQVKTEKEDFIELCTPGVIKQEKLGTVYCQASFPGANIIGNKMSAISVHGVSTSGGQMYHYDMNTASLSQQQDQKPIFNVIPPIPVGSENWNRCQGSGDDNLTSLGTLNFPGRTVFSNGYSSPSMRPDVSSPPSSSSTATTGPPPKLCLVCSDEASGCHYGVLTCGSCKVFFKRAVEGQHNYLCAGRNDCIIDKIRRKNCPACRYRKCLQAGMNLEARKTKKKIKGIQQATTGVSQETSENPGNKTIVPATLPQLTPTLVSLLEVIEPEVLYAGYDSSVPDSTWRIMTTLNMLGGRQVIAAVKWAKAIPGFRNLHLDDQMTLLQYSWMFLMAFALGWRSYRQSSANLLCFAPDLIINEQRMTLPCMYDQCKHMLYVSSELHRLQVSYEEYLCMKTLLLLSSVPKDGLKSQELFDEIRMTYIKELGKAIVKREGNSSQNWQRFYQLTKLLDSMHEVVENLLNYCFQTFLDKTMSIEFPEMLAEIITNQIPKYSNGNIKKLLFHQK
Chain of Pyruvate kinase PKM (Homo sapiens) (P14618 whole entry, looked up): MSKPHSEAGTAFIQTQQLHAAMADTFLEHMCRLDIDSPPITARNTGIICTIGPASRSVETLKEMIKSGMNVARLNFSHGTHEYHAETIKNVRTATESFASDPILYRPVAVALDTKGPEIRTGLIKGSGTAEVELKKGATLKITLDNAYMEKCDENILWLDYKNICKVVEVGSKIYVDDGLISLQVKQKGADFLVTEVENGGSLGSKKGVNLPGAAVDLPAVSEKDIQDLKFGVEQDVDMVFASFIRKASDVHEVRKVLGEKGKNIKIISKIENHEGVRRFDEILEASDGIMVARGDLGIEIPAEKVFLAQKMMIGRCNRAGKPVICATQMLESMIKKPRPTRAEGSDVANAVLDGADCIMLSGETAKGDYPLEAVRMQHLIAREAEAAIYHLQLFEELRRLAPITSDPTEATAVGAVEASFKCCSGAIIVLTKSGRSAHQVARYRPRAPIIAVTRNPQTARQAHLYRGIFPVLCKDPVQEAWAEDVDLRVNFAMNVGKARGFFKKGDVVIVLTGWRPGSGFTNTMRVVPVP
Chain of Cytochrome P450 1A2 (Homo sapiens) (P05177 whole entry, looked up): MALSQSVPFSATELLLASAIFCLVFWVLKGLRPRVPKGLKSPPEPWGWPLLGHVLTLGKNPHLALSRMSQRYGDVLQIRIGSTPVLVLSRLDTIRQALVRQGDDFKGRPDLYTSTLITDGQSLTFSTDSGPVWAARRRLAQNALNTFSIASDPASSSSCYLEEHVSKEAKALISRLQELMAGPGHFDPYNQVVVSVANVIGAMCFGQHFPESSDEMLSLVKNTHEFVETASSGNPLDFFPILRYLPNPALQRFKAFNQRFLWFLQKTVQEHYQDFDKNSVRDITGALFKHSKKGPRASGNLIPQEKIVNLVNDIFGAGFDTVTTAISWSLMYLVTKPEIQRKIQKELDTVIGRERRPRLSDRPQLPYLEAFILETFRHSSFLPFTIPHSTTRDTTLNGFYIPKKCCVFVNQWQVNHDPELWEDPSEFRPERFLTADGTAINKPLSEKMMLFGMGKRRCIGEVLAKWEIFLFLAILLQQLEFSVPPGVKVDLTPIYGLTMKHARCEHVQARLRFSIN
Chain of Alpha-galactosidase A (Homo sapiens) (P06280 whole entry, looked up): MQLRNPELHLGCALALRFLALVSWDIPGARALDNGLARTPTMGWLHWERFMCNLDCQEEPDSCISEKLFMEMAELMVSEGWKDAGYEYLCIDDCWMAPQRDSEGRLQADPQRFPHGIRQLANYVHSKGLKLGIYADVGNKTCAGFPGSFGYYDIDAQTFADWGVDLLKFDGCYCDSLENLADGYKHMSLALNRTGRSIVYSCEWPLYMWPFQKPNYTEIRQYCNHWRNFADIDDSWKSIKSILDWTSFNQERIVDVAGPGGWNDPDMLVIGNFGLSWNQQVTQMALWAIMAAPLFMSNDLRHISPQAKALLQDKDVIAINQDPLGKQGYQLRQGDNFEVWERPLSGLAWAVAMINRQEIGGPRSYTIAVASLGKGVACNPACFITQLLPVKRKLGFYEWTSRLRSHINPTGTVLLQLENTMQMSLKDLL
Chain of Cytochrome P450 2D6 (Homo sapiens) (P10635 whole entry, looked up): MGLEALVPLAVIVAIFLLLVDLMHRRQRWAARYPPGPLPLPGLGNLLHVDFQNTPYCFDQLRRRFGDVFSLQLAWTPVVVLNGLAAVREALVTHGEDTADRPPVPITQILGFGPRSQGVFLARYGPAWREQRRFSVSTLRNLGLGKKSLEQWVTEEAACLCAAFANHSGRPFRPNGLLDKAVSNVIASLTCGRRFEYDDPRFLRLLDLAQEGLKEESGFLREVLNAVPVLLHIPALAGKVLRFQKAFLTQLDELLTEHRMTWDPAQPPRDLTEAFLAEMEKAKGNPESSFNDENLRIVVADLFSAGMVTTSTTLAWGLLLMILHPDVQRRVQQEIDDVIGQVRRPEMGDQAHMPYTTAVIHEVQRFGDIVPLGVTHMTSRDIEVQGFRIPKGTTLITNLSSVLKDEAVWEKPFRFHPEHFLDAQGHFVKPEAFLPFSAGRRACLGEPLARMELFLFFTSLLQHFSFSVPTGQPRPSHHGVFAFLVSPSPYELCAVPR
Chain of Pyruvate kinase (Leishmania mexicana) (Q27686 2-499 E452W): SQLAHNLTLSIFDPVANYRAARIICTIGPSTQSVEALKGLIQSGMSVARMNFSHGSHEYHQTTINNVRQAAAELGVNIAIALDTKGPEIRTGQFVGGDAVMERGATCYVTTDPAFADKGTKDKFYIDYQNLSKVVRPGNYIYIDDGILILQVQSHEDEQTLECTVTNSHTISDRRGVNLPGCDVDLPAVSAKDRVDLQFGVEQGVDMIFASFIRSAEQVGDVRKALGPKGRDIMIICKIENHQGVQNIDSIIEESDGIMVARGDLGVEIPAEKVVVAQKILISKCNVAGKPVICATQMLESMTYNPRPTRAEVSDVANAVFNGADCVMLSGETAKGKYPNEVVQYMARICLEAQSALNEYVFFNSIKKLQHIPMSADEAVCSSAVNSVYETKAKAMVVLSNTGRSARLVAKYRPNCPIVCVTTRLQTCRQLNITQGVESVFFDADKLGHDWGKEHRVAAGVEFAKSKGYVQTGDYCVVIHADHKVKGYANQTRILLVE
Chain of Guanine nucleotide-binding protein G(i) subunit alpha-1 (Homo sapiens) (P63096 whole entry, looked up): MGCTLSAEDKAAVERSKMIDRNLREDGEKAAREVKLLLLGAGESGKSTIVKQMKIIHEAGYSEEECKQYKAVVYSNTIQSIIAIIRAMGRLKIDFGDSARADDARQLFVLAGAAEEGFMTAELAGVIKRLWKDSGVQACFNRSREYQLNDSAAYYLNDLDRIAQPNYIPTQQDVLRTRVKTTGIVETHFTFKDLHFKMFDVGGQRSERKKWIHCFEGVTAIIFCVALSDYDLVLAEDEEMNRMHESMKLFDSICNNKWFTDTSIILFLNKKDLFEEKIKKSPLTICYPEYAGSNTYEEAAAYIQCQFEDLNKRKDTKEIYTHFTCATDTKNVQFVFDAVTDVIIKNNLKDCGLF
Chain of Muscarinic acetylcholine receptor M1 (Rattus norvegicus) (P08482 whole entry, looked up): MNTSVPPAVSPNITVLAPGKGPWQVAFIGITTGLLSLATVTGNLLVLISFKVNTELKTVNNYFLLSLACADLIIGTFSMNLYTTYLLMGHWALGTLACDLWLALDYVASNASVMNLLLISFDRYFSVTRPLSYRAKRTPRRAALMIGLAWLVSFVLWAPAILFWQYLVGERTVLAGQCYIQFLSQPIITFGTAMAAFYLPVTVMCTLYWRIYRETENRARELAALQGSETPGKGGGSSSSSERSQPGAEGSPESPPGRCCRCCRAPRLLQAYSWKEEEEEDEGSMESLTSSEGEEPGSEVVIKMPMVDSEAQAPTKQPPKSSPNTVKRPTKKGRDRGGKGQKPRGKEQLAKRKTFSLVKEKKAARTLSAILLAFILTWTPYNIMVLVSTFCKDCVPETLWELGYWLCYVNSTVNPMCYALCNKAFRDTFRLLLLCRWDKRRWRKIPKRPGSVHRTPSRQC
Chain of Cytochrome P450 2C9 (Homo sapiens) (P11712 whole entry, looked up): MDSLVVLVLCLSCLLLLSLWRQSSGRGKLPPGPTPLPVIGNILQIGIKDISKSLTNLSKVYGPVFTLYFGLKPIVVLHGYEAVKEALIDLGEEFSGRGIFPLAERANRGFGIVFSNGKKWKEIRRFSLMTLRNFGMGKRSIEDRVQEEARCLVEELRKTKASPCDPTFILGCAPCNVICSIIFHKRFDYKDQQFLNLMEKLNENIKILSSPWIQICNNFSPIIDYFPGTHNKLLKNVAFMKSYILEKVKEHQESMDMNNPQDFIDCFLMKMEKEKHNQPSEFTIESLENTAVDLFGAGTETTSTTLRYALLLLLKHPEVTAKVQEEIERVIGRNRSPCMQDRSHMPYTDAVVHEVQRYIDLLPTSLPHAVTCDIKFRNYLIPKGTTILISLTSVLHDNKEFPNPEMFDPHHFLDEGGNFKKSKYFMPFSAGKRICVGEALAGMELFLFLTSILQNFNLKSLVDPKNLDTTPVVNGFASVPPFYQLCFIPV
Chain of DNA repair nuclease/redox regulator APEX1 (Homo sapiens) (P27695 whole entry, looked up): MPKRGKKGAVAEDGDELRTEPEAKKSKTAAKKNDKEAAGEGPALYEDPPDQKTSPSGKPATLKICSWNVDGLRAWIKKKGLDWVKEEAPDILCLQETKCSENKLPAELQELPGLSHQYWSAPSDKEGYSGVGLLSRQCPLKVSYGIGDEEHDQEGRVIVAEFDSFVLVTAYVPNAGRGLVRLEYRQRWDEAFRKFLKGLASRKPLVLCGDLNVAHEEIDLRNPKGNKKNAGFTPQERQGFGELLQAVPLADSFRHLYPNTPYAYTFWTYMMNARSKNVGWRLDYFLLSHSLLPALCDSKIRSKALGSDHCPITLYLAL

Consider `N#C/C(=C\c1ccc(O)c(O)c1)C(=O)Nc1ccccc1`, for which the Potency in test [1] is 2 µM (active) and 501 nM (active); in [3] it was > 46 µM (inactive); in test [4] it was > 46 µM (inactive); in test [5] it was 12.6 µM (active); in [13], 25.1 µM (active). Further, the activity change, negative = inhibition in [2] was 6.23% (inactive); in [17] (at 57.5 µM (top of the series)), -21.4% (inactive). The Potency entry in test [6], in [8], in test [9], in [10], in test [11] and in [14] was “inactive” in each case. The Potency result in test [18] and in test [19] was “inactive” in each case. In addition, the result in test [7], in test [12], in test [15] and in [16] was inactive. The max response is -56.6% in [17] (measured here: cell count channel max response) and -66.1% in test [17] (measured here: lipid channel max response).

These data come from PubChem BioAssay (NCATS).
